Experimental data published in PubChem BioAssay AID1159580 (chemical genetic matrix, 2015).
About 2,000 (36%) of roughly 5,500 compounds were called active. Inconclusive results (about 18%) are left out. No stated cut-off is given here; in the data, active means normalized growth mostly below about 0.91 (no sharp cut-off); inconclusive means no clear call, values can overlap the other calls; inactive means mostly above about 0.92. This is one part of the list.

Assay: chemical genetic growth profiling, strain panel (AID 1159580);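 further: tested at 20 µM; growth read once vehicle control cultures reached saturation at 30 °C; 1 = growth at the plate median or of vehicle wells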
Conditions: growth OD

Measured: normalized growth

CCCC(=O)O[C@]1(C(=O)CO)CCC2[C@@H]3CCC4=CC(=O)CC[C@]4(C)C3[C@@H](O)C[C@@]21C (stereo not given in full)
inactive: S. cerevisiae deletion strains, locus YJR066W, strain TOR1, stronger effect = lower value 0.99 | S. cerevisiae deletion strains, locus YKL009W, strain mrt4, stronger effect = lower value 0.958 | S. cerevisiae deletion strains, locus YKL068W, stronger effect = lower value 1.02 | S. cerevisiae deletion strains, locus YKL085W, strain MDH1 (second series), stronger effect = lower value 1.01 | S. cerevisiae deletion strains, locus YKL085W, strain MDH1, stronger effect = lower value 1.01 | S. cerevisiae deletion strains, locus YKL160W, strain elf1, stronger effect = lower value 1.01 | S. cerevisiae deletion strains, locus YKL190W, strain CNB1, stronger effect = lower value 1 | S. cerevisiae deletion strains, locus YKR001C, strain vps1, stronger effect = lower value 0.982 | S. cerevisiae deletion strains, locus YKR026C, strain gcn3, stronger effect = lower value 1.01 | S. cerevisiae deletion strains, locus YKR091W, strain srl3, stronger effect = lower value 1 | S. cerevisiae deletion strains, locus YLL001W, strain dnm1, stronger effect = lower value 1.01 | S. cerevisiae deletion strains, locus YLL026W, stronger effect = lower value 1 | S. cerevisiae deletion strains, locus YLL041C, strain sdh2, stronger effect = lower value 1 | S. cerevisiae deletion strains, locus YLR027C, strain aat2, stronger effect = lower value 1 | S. cerevisiae deletion strains, locus YLR039C, strain RIC1, stronger effect = lower value 0.988 | S. cerevisiae deletion strains, locus YLR058C, strain SHM2, stronger effect = lower value 1.01 | S. cerevisiae deletion strains, locus YLR102C, strain apc9, stronger effect = lower value 0.985 | S. cerevisiae deletion strains, locus YLR113W, strain HOG1, stronger effect = lower value 1.07 | S. cerevisiae deletion strains, locus YLR221C, strain rsa3, stronger effect = lower value 1.01 | S. cerevisiae deletion strains, locus YLR258W, strain gsy2, stronger effect = lower value 1.01 | S. cerevisiae deletion strains, locus YLR262C, strain YPT6 (second series), stronger effect = lower value 1.01 | S. cerevisiae deletion strains, locus YLR262C, strain YPT6, stronger effect = lower value 1.01 | S. cerevisiae deletion strains, locus YLR268W, strain sec22, stronger effect = lower value 0.988 | S. cerevisiae deletion strains, locus YLR320W, strain mms22, stronger effect = lower value 1.02 | S. cerevisiae deletion strains, locus YLR330W, strain CHS5, stronger effect = lower value 1.01 | S. cerevisiae deletion strains, locus YLR342W, strain FKS1 (second series), stronger effect = lower value 0.996 | S. cerevisiae deletion strains, locus YLR342W, strain FKS1, stronger effect = lower value 1.02 | S. cerevisiae deletion strains, locus YLR357W, strain rsc2, stronger effect = lower value 1 | S. cerevisiae deletion strains, locus YLR370C, strain arc18, stronger effect = lower value 1.01 | S. cerevisiae deletion strains, locus YLR371W, strain rom2, stronger effect = lower value 0.996 | S. cerevisiae deletion strains, locus YLR384C, strain iki3, stronger effect = lower value 1.01 | S. cerevisiae deletion strains, locus YLR418C, strain cdc73, stronger effect = lower value 0.934 | S. cerevisiae deletion strains, locus YML016C, strain PPZ1, stronger effect = lower value 1.01 | S. cerevisiae deletion strains, locus YML032C, strain rad52, stronger effect = lower value 0.948 | S. cerevisiae deletion strains, locus YML120C, strain ndi1, stronger effect = lower value 0.992 | S. cerevisiae deletion strains, locus YML124C, strain tub3, stronger effect = lower value 0.996 | S. cerevisiae deletion strains, locus YMR058W, strain fet3, stronger effect = lower value 1.01 | S. cerevisiae deletion strains, locus YMR078C, strain ctf18, stronger effect = lower value 0.984 | S. cerevisiae deletion strains, locus YMR125W, strain sto1, stronger effect = lower value 1.02 | S. cerevisiae deletion strains, locus YMR129W, stronger effect = lower value 1.01 | S. cerevisiae deletion strains, locus YMR205C, strain PFK2, stronger effect = lower value 1.02 | S. cerevisiae deletion strains, locus YMR223W, strain ubp8, stronger effect = lower value 0.951 | S. cerevisiae deletion strains, locus YMR231W, strain pep5, stronger effect = lower value 1.01 | S. cerevisiae deletion strains, locus YMR263W, strain SAP30, stronger effect = lower value 1.01 | S. cerevisiae deletion strains, locus YMR307W, strain GAS1, stronger effect = lower value 0.999 | S. cerevisiae deletion strains, locus YNL067W, strain RPL9B, stronger effect = lower value 1.01 | S. cerevisiae deletion strains, locus YNL071W, strain lat1, stronger effect = lower value 1 | S. cerevisiae deletion strains, locus YNL128W, strain TEP1, stronger effect = lower value 0.994 | S. cerevisiae deletion strains, locus YNL153C, strain GIM3, stronger effect = lower value 1.02 | S. cerevisiae deletion strains, locus YNL183C, strain NPR1, stronger effect = lower value 0.995 | S. cerevisiae deletion strains, locus YNL209W, strain ssb2, stronger effect = lower value 1 | S. cerevisiae deletion strains, locus YNL233W, strain BNI4, stronger effect = lower value 1.02 | S. cerevisiae deletion strains, locus YNL248C, strain rpa49, stronger effect = lower value 1.02 | S. cerevisiae deletion strains, locus YNL250W, strain rad50, stronger effect = lower value 0.983 | S. cerevisiae deletion strains, locus YNL271C, strain bni1, stronger effect = lower value 0.992 | S. cerevisiae deletion strains, locus YNL298W, strain CLA4, stronger effect = lower value 0.972 | S. cerevisiae deletion strains, locus YNL307C, strain MCK1, stronger effect = lower value 0.982 | S. cerevisiae deletion strains, locus YNL322C, strain KRE1 (second series), stronger effect = lower value 1.01 | S. cerevisiae deletion strains, locus YNR049C, strain mso1, stronger effect = lower value 1.01 | S. cerevisiae deletion strains, locus YNR052C, strain pop2, stronger effect = lower value 0.975 | S. cerevisiae deletion strains, locus YOL006C, strain TOP1, stronger effect = lower value 1.06 | S. cerevisiae deletion strains, locus YOL012C, strain htz1 1.05 | S. cerevisiae deletion strains, locus YOL147C, strain pex11, stronger effect = lower value 0.982 | S. cerevisiae deletion strains, locus YOR001W, strain rrp6, stronger effect = lower value 1.02 | S. cerevisiae deletion strains, locus YOR061W, strain CKA2, stronger effect = lower value 1.01 | S. cerevisiae deletion strains, locus YOR069W, strain VPS5, stronger effect = lower value 1 | S. cerevisiae deletion strains, locus YOR070C, strain gyp1, stronger effect = lower value 1 | S. cerevisiae deletion strains, locus YOR080W, strain dia2, stronger effect = lower value 0.997 | S. cerevisiae deletion strains, locus YOR083W, strain WHI5, stronger effect = lower value 1 | S. cerevisiae deletion strains, locus YOR106W, strain vam3, stronger effect = lower value 1 | S. cerevisiae deletion strains, locus YOR136W, strain idh2, stronger effect = lower value 0.983 | S. cerevisiae deletion strains, locus YOR144C, strain elg1, stronger effect = lower value 0.977 | S. cerevisiae deletion strains, locus YOR184W, strain ser1, stronger effect = lower value 0.963 | S. cerevisiae deletion strains, locus YOR231W, strain MKK1, stronger effect = lower value 1.09 | S. cerevisiae deletion strains, locus YOR265W, strain rbl2, stronger effect = lower value 1 | S. cerevisiae deletion strains, locus YOR270C, strain vph1, stronger effect = lower value 1.01 | S. cerevisiae deletion strains, locus YOR290C, strain snf2, stronger effect = lower value 1 | S. cerevisiae deletion strains, locus YOR316C, strain cot1, stronger effect = lower value 0.994 | S. cerevisiae deletion strains, locus YPL051W, strain arl3, stronger effect = lower value 1 | S. cerevisiae deletion strains, locus YPL055C, strain LGE1, stronger effect = lower value 1.04 | S. cerevisiae deletion strains, locus YPL078C, strain atp4, stronger effect = lower value 1.01 | S. cerevisiae deletion strains, locus YPL106C, strain sse1, stronger effect = lower value 1.02 | S. cerevisiae deletion strains, locus YPL240C, strain hsp82, stronger effect = lower value 1 | S. cerevisiae deletion strains, locus YPL256C, strain CLN2, stronger effect = lower value 1.05 | S. cerevisiae deletion strains, locus YPR119W, strain clb2, stronger effect = lower value 0.993 | S. cerevisiae deletion strains, locus YPR141C, strain kar3, stronger effect = lower value 1.01 | S. cerevisiae deletion strains, locus YPR163C, strain tif3, stronger effect = lower value 1.01 | S. cerevisiae deletion strains, locus YPR167C, strain met16, stronger effect = lower value 0.99 | S. cerevisiae deletion strains, strain wtn01, stronger effect = lower value 0.961 | S. cerevisiae strains, strain wild type, stronger effect = lower value 1.01
